About 1,400 (1.5%) of roughly 96,000 compounds were called active. The sample as a whole holds a higher share of actives than the screen did. A number with no mark means an inactive call.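 How the source made its calls: active means activation factor of 2 or more for CYP2C9 at a 5 µM dose; inactive means the rest.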
The compounds below were run against Cytochrome P450 2C9 (Homo sapiens) (UniProt P11712) (assay: enhancers of cytochrome P450 2C9 turnover – biochemical, luminescence, primary screen (AID 1024;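 further: 0 = sulfaphenazole-blocked wells and 1 = vehicle-only wells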)). Settings: recombinant CYP2C9, luciferin-H conversion, at 5 µM, hits give high values, factor 1 = untreated enzyme, 0 = blocked.
Sequence of Cytochrome P450 2C9 (Homo sapiens) (P11712 whole entry, looked up): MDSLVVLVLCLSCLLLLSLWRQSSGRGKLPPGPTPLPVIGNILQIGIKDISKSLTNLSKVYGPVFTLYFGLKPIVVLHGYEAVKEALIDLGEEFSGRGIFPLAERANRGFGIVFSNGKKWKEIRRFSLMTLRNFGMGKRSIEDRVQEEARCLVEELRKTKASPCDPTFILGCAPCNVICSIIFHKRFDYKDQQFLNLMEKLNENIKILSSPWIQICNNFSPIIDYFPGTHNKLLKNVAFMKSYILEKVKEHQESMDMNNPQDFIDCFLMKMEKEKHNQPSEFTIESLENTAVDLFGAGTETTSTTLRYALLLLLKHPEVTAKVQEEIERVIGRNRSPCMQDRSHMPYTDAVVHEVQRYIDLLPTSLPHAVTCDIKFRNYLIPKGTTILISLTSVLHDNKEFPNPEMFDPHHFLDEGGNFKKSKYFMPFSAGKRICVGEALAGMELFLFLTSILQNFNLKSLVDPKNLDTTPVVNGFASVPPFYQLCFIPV
For `Cc1ccc(C(=O)N/C(=C/c2ccco2)C(=O)NCCc2c[nH]c3ccccc23)cc1C`, the activation factor was 0.5.
`O=c1c2ccccc2nc2n1C(CSCc1ccccc1)CS2` (stereo not given) showed an activation factor of 0.9.
Work on `COc1ccc(OC)c(NC(=O)c2cnn(-c3ccccc3Cl)c2NC(=O)c2ccco2)c1` yielded an activation factor of 0.8.
In the case of `CCOC(=O)c1sc(C)c2c1NC(C)(c1cccc3ccccc13)NC2=O` (stereo not given), the activation factor is reported as 0.
Work on `C=CCNC(=O)c1cc(-c2ccccc2O)on1` yielded an activation factor of 1.5.
Compound `CCN(CC)S(=O)(=O)c1ccc2c3c(cccc13)C(=O)S2` has an activation factor of 1.5.
In the case of `Cc1nnsc1S(=O)(=O)Cc1ccccc1Cl`, the activation factor is reported as 1.
For `COc1ccc(S(=O)(=O)N2CCCC(C(=O)N3CCN(C)CC3)C2)cc1C` (stereo not given), the activation factor was 1.2.
Compound `CC(NC(=O)c1cc(-c2ccccc2)on1)c1ccccc1` (stereo not given) has an activation factor of 1.2.
In the case of `Cc1ccc2nc(/C(C#N)=C\c3ccc(OC(=O)c4cccs4)cc3)[nH]c2c1`, the activation factor is reported as 0.2.
In the case of `COc1ccc(-c2noc(-c3cccc(OC)c3OC)n2)cc1OC`, the activation factor is reported as 2 (active).
`COc1ccc(NC(=O)c2cccc(NC(=O)c3ccco3)c2)c(OC)c1` showed an activation factor of 1.5.
Compound `O=C(NCCc1ccccn1)c1cc(C(=O)C2CCCCC2)c[nH]1` has an activation factor of 0.9.
`CSc1ccccc1NC(=O)c1cc(C2CC2)on1` was tested, and the activation factor was 2.4 (active).
For `COc1ccccc1NC(=O)COc1ccc(C(=O)OCC(=O)N(C(C)C)C(C)C)cc1OC`, the activation factor was 0.6.
`Nc1ccc(Oc2ccc(Cl)cc2)cc1` showed an activation factor of 0.8.
For `COc1ccc(S(=O)(=O)Nc2ccc(F)cc2)c(C)c1C`, the activation factor was 0.3.
`CCN(CC)c1ccc(/C=N/Nc2nc(C)cc(=O)[nH]2)cc1` was tested, and the activation factor was 1.2.
`CCN(Cc1ccccc1)C(=O)CSc1nc(C)cc2c1C(=O)OC2` was tested, and the activation factor was 2.3 (active).
`COc1ccc(OC)c(/C=N/NC(=O)CSc2nnc(C)n2-c2ccccc2)c1` was tested, and the activation factor was 0.8.
With `CC1CC(C)CN(C/C=C/c2ccccc2[N+](=O)[O-])C1` (stereo not given) the activation factor was 0.9.
In the case of `Cc1cc2cc3c(cc2nc1SCC(=O)Nc1c(C)cccc1C)CCC3`, the activation factor is reported as 0.4.
Compound `Cc1nn(C)c(Oc2ccccc2)c1CCNS(=O)(=O)c1ccc(F)cc1` has an activation factor of 0.5.
In the case of `CCOc1ccc(C(=O)Nc2cc(OC)ccc2OC)cc1`, the activation factor is reported as 2.1 (active).
Work on `CCc1cc(C(c2ccccc2OC)N2CCOCC2)c(NC(=O)c2ccccc2)s1` (stereo not given) yielded an activation factor of 0.1.
With `CCOc1ccc(S(=O)(=O)Nc2ccc(S(=O)(=O)Nc3cc(OC)ccc3OC)cc2)cc1` the activation factor was 0.2.
In the case of `COc1cccc(C(=O)NNC(=O)c2ccccc2Br)c1`, the activation factor is reported as 2.8 (active).
`Cc1nc2cc(NC(=O)CSc3nc4c(C)cccc4cc3C#N)ccc2s1` was tested, and the activation factor was 0.7.
Work on `CN1OC(COC(=O)c2ccc(Cl)cc2)CC1c1ccccc1` (stereo not given) yielded an activation factor of 0.6.
`COc1ccccc1N1CCN(C(=O)CSc2nnc(-c3ccoc3C)o2)CC1` showed an activation factor of 0.7.
For `O=C(Nc1nnc(C2CC2)s1)c1ccccn1`, the activation factor was 1.3.
Compound `Cc1nn(-c2ccccn2)c2c1C(c1ccncc1)C1=C(CC(C)(C)CC1=O)N2` (stereo not given) has an activation factor of 0.2.
Compound `CCOc1ccccc1NC(=O)CCN1CCN(S(=O)(=O)c2ccc(OC)cc2)CC1` has an activation factor of 0.6.
Compound `COc1cccc(C(=O)Nc2ccc(NC(=O)c3ccco3)cn2)c1` has an activation factor of 0.8.
With `CC1CCN(C(NC(=O)c2ccco2)C(=O)c2ccccc2)CC1` (stereo not given) the activation factor was 0.3.
`CN1C2CCC1/C(=C\c1ccccc1Cl)C(=O)/C2=C\c1ccccc1Cl` gave an activation factor of 1.8.
`Cn1nc([N+](=O)[O-])nc1Sc1ccc(C(C)(C)C)cc1` showed an activation factor of 0.9.
Work on `Cc1ccc(CNC(=O)c2ccccc2CCc2ccccc2)cc1` yielded an activation factor of 0.7.
Compound `CCCC(=O)Nc1nc2ccc(NC(=O)c3cccnc3)cc2s1` has an activation factor of 0.7.
`CCOc1cc(C)c(Cl)cc1S(=O)(=O)n1nnc2ccccc21` gave an activation factor of 0.6.
`C=CCNC(=O)c1sc(SC)cc1-c1ccc(Cl)cc1` was tested, and the activation factor was 0.4.
In the case of `COC(=O)Cc1cc(=O)oc2c(C)c(O)ccc12`, the activation factor is reported as 1.2.
`CNC(=O)c1csc(-c2ccccc2)n1` was tested, and the activation factor was 0.9.
With `CCOc1ccccc1NC(=O)CCc1ccc(C)o1` the activation factor was 2.8 (active).
`COc1ccc(CNC(=O)C2CCC(CNc3c(N4CCOCC4)c(=O)c3=O)CC2)cc1` (stereo not given) gave an activation factor of 1.1.
In the case of `O=C(Oc1ccccc1)Oc1ccc2c(c1)oc(=O)c1ccccc12`, the activation factor is reported as 1.6.
In the case of `Cn1cc(CCC(=O)NCc2ccc3c(c2)OCO3)c2ccccc21`, the activation factor is reported as 2.2 (active).
For `CSc1nc(-c2ccco2)nn1C(=O)CCc1ccccc1`, the activation factor was 1.1.
`COC(=O)c1sccc1NC(=O)c1csc2c1CCCC2` showed an activation factor of 0.9.
With `O=C1c2ccccc2C(=O)N1Cc1cc(-c2ccccc2Cl)no1` the activation factor was 2.3 (active).
`CC(C)(C)NC(=O)NC(=O)COC(=O)CCC1CCCCC1` was tested, and the activation factor was 0.9.
Compound `COc1ccc(Cl)cc1C(=O)NCc1cn(C)nc1C` has an activation factor of 1.
For `O=C1Nc2c(Br)cc(Br)cc2C1(O)N1CCOCC1` (stereo not given), the activation factor was 3 (active).
`COc1ccc(Cl)cc1C(=O)NCC#N` showed an activation factor of 1.8.
In the case of `COc1ccccc1CNC(=O)C1CCCN(S(=O)(=O)c2cccc3cccnc23)C1` (stereo not given), the activation factor is reported as 2.9 (active).
Work on `CCC(=O)Nc1ccc(S(=O)(=O)NCC2CCCO2)cc1` (stereo not given) yielded an activation factor of 1.
Compound `COc1ccc(NC(=O)CN2CCN(S(=O)(=O)c3ccc(F)cc3)CC2)cc1Cl` has an activation factor of 0.8.
With `O=C(Nc1cccc2ccccc12)N1CCN(Cc2ccc3c(c2)OCO3)CC1` the activation factor was 0.6.
Work on `COc1cccc(C(=O)Nc2ccc(N3CCCC3)cc2)c1` yielded an activation factor of 0.9.
`C=CCOC(=O)C1=C(C)NC(C)=C(C(=O)OCC=C)C1c1cccs1` showed an activation factor of 0.
With `C=CCn1c(COc2ccccc2F)nnc1SCC(=O)N1CC(=O)Nc2ccccc21` the activation factor was 0.9.
`CCOC(=O)N1CCN(C(=O)c2cc3c(ccc4ccccc43)oc2=O)CC1` gave an activation factor of 0.5.
`Cc1nc(C)c(C(=O)Nc2ccc(C)c(F)c2)o1` gave an activation factor of 1.
Compound `C=CCn1c(COc2ccccc2)nnc1SCC(=O)NCC(=O)OCC` has an activation factor of 1.1.
Work on `COc1ccccc1NC(=O)/C=C/C(N)=O` yielded an activation factor of 1.2.
`O=C(Nc1nccs1)C1CCCN1S(=O)(=O)c1cccc2cccnc12` (stereo not given) showed an activation factor of 0.5.
For `CCOC(=O)c1sc2nc(SC)nc(-c3ccccc3)c2c1N`, the activation factor was 0.9.
`CS(=O)(=O)N1CCN(C(=O)c2cc3ccccc3oc2=O)CC1` showed an activation factor of 1.
With `COc1cccc2cc(C(=O)N(C)C)c(=O)oc12` the activation factor was 2 (active).
`CCN1CCN(C(=O)/C=C\C(=O)O)CC1` showed an activation factor of 1.
In the case of `COc1cc(-c2nc(-c3ccncc3)no2)cc(OC)c1OC`, the activation factor is reported as 0.2.
For `CCCCNCc1ccc(SC)cc1`, the activation factor was 1.
For `COC(=O)C(C)N(C#N)c1nc(C)nc(C)n1` (stereo not given), the activation factor was 2.4 (active).
`O=C(C(NS(=O)(=O)c1cccc2nsnc12)c1ccccc1)N1CCN(c2ccccc2)CC1` (stereo not given) showed an activation factor of 0.
With `Cc1cc(C)c(S(=O)(=O)NCCCN2CCOCC2)cc1Br` the activation factor was 2 (active).
`COc1ccc(-c2nc(-c3ccccc3)no2)c(OC)c1` showed an activation factor of 1.1.
`Cc1ccc2nc(SCc3nnc(-c4ccccc4[N+](=O)[O-])o3)c(C#N)cc2c1` was tested, and the activation factor was 0.8.
`Cc1cccc(N(CC(=O)Nc2ccc(-c3nc4ccc(C)cc4s3)cc2)S(C)(=O)=O)c1` gave an activation factor of 0.9.
Work on `O=C(O)C1CCCN(S(=O)(=O)c2cccc3cccnc23)C1` (stereo not given) yielded an activation factor of 1.2.
For `COc1ccccc1C(=O)Nc1ccc(NC(=O)c2ccco2)c(C)c1`, the activation factor was 2.8 (active).
`CCOc1ccc(S(=O)(=O)NCC2CCCO2)cc1` (stereo not given) gave an activation factor of 0.9.
For `COc1ccc(Cl)cc1NC(=O)c1oc(C)nc1C`, the activation factor was 2.7 (active).
Compound `COc1cccc(NC(=O)c2ccccc2SC)c1` has an activation factor of 1.
Work on `Cc1nc2ccc(NC(=O)C(F)(F)F)cc2o1` yielded an activation factor of 1.
For `CN=C1S/C(=C\c2ccc(Sc3ccc(Cl)cc3)o2)C(=O)N1C`, the activation factor was 0.7.
For `O=C(CCCN1C(=O)c2cccc3cccc(c23)C1=O)N1CCN(Cc2ccc3c(c2)OCO3)CC1`, the activation factor was 2.4 (active).
`COc1ccc2oc(=O)c(C(=O)O)cc2c1` was tested, and the activation factor was 1.1.
For `O=C(CC1OC(=O)c2ccccc21)NC1CCCCC1` (stereo not given), the activation factor was 2 (active).
`O=C(CN1CCN(S(=O)(=O)c2ccc(Cl)s2)CC1)NCc1ccc(Cl)cc1` gave an activation factor of 0.4.
With `COc1cc(/C=N\NC(=O)CNC(=O)c2cccc([N+](=O)[O-])c2)ccc1O` the activation factor was 1.1.
With `CCC(C)NC(=O)c1cc(Cl)ccc1OC` (stereo not given) the activation factor was 2.7 (active).
`O=C(c1cc(-c2ccc(O)cc2)on1)N1CCCc2ccccc21` gave an activation factor of 0.4.
For `Cc1cc(C(=O)CSc2nc(N)cc(=O)[nH]2)c(C)n1CCc1ccc(Cl)cc1`, the activation factor was 0.9.
`CC(C)(C)NS(=O)(=O)CC12CCC(CC1=O)C2(C)C` (stereo not given) gave an activation factor of 0.8.
`CC(=O)Cc1nsc(NC(=O)c2csc3c2CCCC3)n1` showed an activation factor of 0.7.
For `CNS(=O)(=O)c1cnccc1N1CCN(c2cccc(C)c2)CC1`, the activation factor was 0.4.
With `O=C(NCc1ccccn1)c1cc2ccccc2oc1=O` the activation factor was 1.3.
For `O=C(Nc1ccc2c(c1)OCO2)C1CC(c2c(F)cccc2Cl)=NO1` (stereo not given), the activation factor was 2.6 (active).
Compound `CCOC(=O)n1c(SCC(=O)N(CC)CC)nc2ccccc21` has an activation factor of 0.7.
Compound `Cc1ccc(OC(=O)c2ccccc2C(=O)OCC(F)(F)C(F)F)cc1` has an activation factor of 0.2.
In the case of `Cc1cccc(C)c1NC(=O)c1ccc(CN2CCc3ccccc3C2)cc1`, the activation factor is reported as 1.1.
With `Cn1c(=O)cc(OCCCC(=O)N2CCN(Cc3ccc4c(c3)OCO4)CC2)c2ccccc21` the activation factor was 0.9.
`O=C(NCc1ccccn1)c1cc(-c2ccccc2Cl)on1` was tested, and the activation factor was 2.6 (active).
Compound `CCCOc1ccccc1C(=O)NCCCC(=O)O` has an activation factor of 1.1.
For `O=S(=O)(NCc1ccccn1)c1ccc(F)cc1`, the activation factor was 1.
